D2 ag-1 – agonists of human D2 dopamine receptor | P14416 | HEK293 T-REx D2 cells, calcium flux agonist mode | activation, % at 2 µM | 340,000 compounds, 0.53% hits | AID 485358;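 active = activation over 3 SD above normal in the single-dose calcium agonist read, cut at about 30% in these data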; note: 0% is about no effect
Target sequence (P14416 whole entry, looked up): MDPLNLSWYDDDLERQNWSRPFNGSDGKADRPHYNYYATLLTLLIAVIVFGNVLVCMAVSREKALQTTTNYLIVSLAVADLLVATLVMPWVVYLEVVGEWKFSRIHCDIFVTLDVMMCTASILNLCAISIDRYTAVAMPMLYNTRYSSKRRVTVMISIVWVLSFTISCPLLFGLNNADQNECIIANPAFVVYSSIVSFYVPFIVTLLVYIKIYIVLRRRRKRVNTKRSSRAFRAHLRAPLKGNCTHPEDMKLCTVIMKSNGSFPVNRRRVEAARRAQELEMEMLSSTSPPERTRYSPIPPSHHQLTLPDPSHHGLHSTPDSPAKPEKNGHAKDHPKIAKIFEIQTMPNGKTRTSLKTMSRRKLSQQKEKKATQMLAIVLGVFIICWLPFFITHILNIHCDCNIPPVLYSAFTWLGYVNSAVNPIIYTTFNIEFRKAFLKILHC
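Agonism is scored from calcium flux in a force-coupled, inducible HEK293 cell line expressing D2, read kinetically for 180 s after compound addition against dopamine controls.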
D2 PAM-1 – human D2 receptor positive allosteric modulation; potentiation, % (test concentration not listed); P14416; DiscoveRx D2 beta-arrestin cells, luminescence, 90 min; 100% = 57 uM dopamine signal; AID 624464; 360,000 compounds, 0.23% hits; in the data active = potentiation above about 50%; inconclusive = mostly about 30% to 49%
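D2 cells co-treated with compound plus 50 nM dopamine (EC20) for 90 min at 37 deg C to detect potentiation. Beta-arrestin recruitment was read as enzyme-fragment luminescence after 1 h at ambient temperature. Full response was set by 57 uM dopamine.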
D2 antag – antagonists of human D2 dopamine receptor | AID 485344 | HEK293 TREx D2 cells, calcium flux, dopamine EC80 | inhibition, % at 10 µM | 340,000 compounds, 2% hits; in the data active = inhibition above about 30%; inactive = below that, where a call was filed; note: 0% is about no effect
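Compounds are added to dye-loaded, induced HEK293 T-REx cells coupled to calcium release via D2; after a 3 min kinetic read an EC80 dopamine stimulus is given and fluorescence is recorded for 3 more min.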
D2 PAM-2 – positively modulates the human D2 dopamine receptor allosterically; P14416; HEK293 T-REx D2, calcium flux, EC20 dopamine potentiation; potentiation, % at 10 µM; 340,000 compounds, 0.34% hits; AID 485347;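 active = potentiation over 3 SD above the plate norm, cut at about 30% in these data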; note: 0% is about no effect
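Potentiation of an EC20 dopamine calcium response measured kinetically over 180 s, after a preceding 180 s compound-only read flagging agonists. Cells: inducible Hek293 Trex D2 line, 4000/well, cultured overnight at 30 C before dye loading.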
D2 ag-2 – activates the human D2 dopamine receptor; P14416; DiscoveRx PathHunter D2 beta-arrestin, luminescence, 90 min; 100% = 57 uM dopamine signal; activation, % (test concentration not listed); 360,000 compounds, 0.084% hits; AID 624465; in the data active = activation above about 40%; inconclusive = between about 15% and that limit
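Agonist mode: compounds alone added to overnight-plated D2 PathHunter cells for 90 min at 37 C, with 57 uM final dopamine (EC100) defining full response. Beta-arrestin recruitment detected by chemiluminescent reagent, read after 1 h at ambient temperature.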
Active calls of the source: *; ? = inconclusive; nt = no result given. Shown are actives, neighbours in structure and some others; about 2.4% of the full set was active somewhere.

SMILES	D2 ag-1	D2 PAM-1	D2 antag	D2 PAM-2	D2 ag-2
Oc1ccc(N=Nc2ccccc2)cc1	-0.4	-11.3	33.2*	5.1	-2.6
O=S(=O)(NCc1csc(-c2ccccc2)n1)c1ccccc1	0.5	nt	nt	-4.2	nt
Cc1ccc(C)c(N2C(=O)N(C)c3ccccc3S2(=O)=O)c1	nt	nt	nt	6.5	nt
O=c1c2ccccc2nnn1CSc1ccc2c(c1)OCCO2	1.8	10.4	-3.8	43.4*	-2.8
O=C(c1ccc(Oc2ccccc2)cc1)c1nc2c(n1O)CCCC2	0.3	1.3	31.1*	4.5	4.7
CCC(=O)N1CCc2cc(S(=O)(=O)CCC(=O)NCCc3ccc(OC)c(OC)c3)ccc21	-0.1	-13.4	36.6*	2.4	-0.4
COc1ccc(C2=NOC(C(=O)NC(C)(C)C)C2)cc1 (configuration not stated)	0.9	-1.3	-11.3	2.3	-3.3
O=C(CN1CCCC1)Nc1cc(C(F)(F)F)ccc1Cl	-2.5	-12.6	81.9*	-19.7	-5.6
N#Cc1cnn(-c2ccccc2)c1NC(=O)c1ccccc1F	0.2	-2.5	14.2	79.8*	7.4
CN(C)c1ccc(CNC(=O)c2cc3ccccn3n2)cc1	-0.4	nt	nt	2.6	nt
COc1ccc(CNc2nc3ccccc3n2CCN2CCCCC2)c(OC)c1	7.3	-43.8	0.0	-20.0	-5.8
Cc1ccc(/C=C/c2onc(C)c2S(=O)(=O)N2CCC(C(=O)N(CCC(C)C)Cc3ccco3)CC2)cc1	1.5	nt	nt	7.9	nt
CCOC(=O)N1CCN(C(=O)Nc2ccccc2)CC1	0.1	-3.3	30.7*	-1.6	-2.0
COc1ccc(N2CCN(C(c3ccccc3)c3sc4nc(-c5ccco5)nn4c3O)CC2)cc1 (configuration not stated)	-2.9	nt	nt	nt	nt
CCCCOc1ccc(C(=O)N2CCN(CCc3ccncc3)CC2)cc1	-1.4	nt	nt	-1.1	nt
COc1cc(/C=C2\SC(=S)N(Nc3ncc(C(F)(F)F)cc3Cl)C2=O)ccc1O	20.8	-36.0	-0.8	-11.0	-14.2
COc1ccc(CNc2oc(/C=C/c3cc(OC)c(OC)c(OC)c3)nc2C#N)cc1	16.1	nt	nt	7.7	nt
CCn1c(=O)cc(SCC(=O)NCc2ccc(F)cc2Cl)c2ccccc21	0.3	nt	nt	nt	nt
CCC(=O)c1ccccc1OCCN1CCN(Cc2ccccc2)CC1	-1.0	-6.6	110.0*	-26.4	-7.3
CC(C)COP(=O)(OCC(C)C)C(O)c1ccc(F)cc1 (configuration not stated)	0.9	-7.0	-7.8	1.3	-2.8
CCOc1ccc(N2C(=O)CN=C2Nc2ccccc2Cl)cc1	0.4	-12.8	-4.5	-7.4	-2.1
Cc1ccc(S(=O)(=O)N2CCCCC2)cc1NC(=O)COC(=O)c1c(F)cccc1F	-1.1	12.4	5.8	30.9*	-4.7
CCOC(=O)Cn1c(=O)n(CC2CCCO2)c2nc(-c3ccc(CC)cc3)nc(C(N)=O)c21 (configuration not stated)	0.0	nt	nt	4.3	nt
O=C(Nc1ccc(Oc2ccccc2)cc1)c1ccc(F)c(S(=O)(=O)N2CCN(c3ccccc3F)CC2)c1	-0.1	nt	nt	-8.4	nt
CC1(C)Cc2c(ccc3ccccc23)/C(=C/C(=O)N2CCCCC2)N1	0.2	-5.9	32.7*	18.8	-3.7
SMILES	D2 ag-1	D2 PAM-1	D2 antag	D2 PAM-2	D2 ag-2
CC(C)OCc1cc(CN2CCN(c3cccc(C(F)(F)F)c3)CC2)c(O)c2ncccc12	-1.0	nt	nt	7.6	nt
COc1ccc(CNC(=O)c2ccc(Cn3c(=O)c4cccn4c4cccnc43)cc2)cc1OC	nt	nt	nt	-0.9	nt
O=C(NCC(c1ccc2c(c1)OCO2)N1CCN(c2ccccc2)CC1)C(=O)Nc1ccccc1 (configuration not stated)	nt	nt	nt	-19.1	nt
O=C(c1ccc(CN2CCc3ccccc3C2)cc1)N1CCCCC1	13.6	-36.6	34.9*	-19.9	-1.5
CC(=O)c1ccc(NC(=O)CC2Oc3ccc(C)cc3NC2=O)cc1 (configuration not stated)	0.2	nt	nt	10.4	nt
Cc1ccc(-n2c(CCC(=O)O)ccc2-c2cccs2)cc1Cl	-2.1	nt	nt	-0.1	nt
COc1ccc(C(=O)NC(=S)Nc2ccccc2N2CCOCC2)cc1[N+](=O)[O-]	0.3	-33.9	39.1*	17.9	-5.6
CCC1CCCCN1C(=O)COc1cc(=O)n(C)c2ccccc12 (configuration not stated)	1.5	0.1	-16.3	-4.5	-1.9
O=C(Cn1c(NCCO)nc2ccccc21)c1ccc([N+](=O)[O-])cc1	-0.1	-2.9	30.1*	6.5	14.0
CC(C)(C)C(=O)OCc1cc(=O)n2nc(C3CC3)sc2n1	nt	nt	nt	12.3	nt
COc1ccccc1C(=O)Oc1cc(N)n(S(=O)(=O)c2ccc(C)cc2)n1	0.3	-7.0	-11.2	-2.9	-2.7
COc1ccc(/C=C2/N=C(SCC(=O)Nc3cc(C)on3)N(c3ccccc3)C2=O)cc1	-1.0	7.4	31.5*	1.1	-0.5
O=C(N/N=C/c1ccco1)c1cc(-c2ccccc2)nc2ccccc12	-0.1	-35.5	36.9*	-19.6	-3.3
COc1ccc(N(CC(=O)Nc2cccc(Cl)c2C)S(=O)(=O)c2c(C)nn(C)c2C)cc1	-0.6	nt	nt	-6.6	nt
COc1ccc(OC)c(NC(=O)C2(C)CCN2Cc2ccccc2OC(F)F)c1 (configuration not stated)	nt	17.6	nt	nt	108.2*
CC(=O)N1C(C)(C)CC(=NOC(=O)c2ccccc2)CC1(C)C	-0.3	-1.2	-5.4	-0.2	10.4
Cn1nnnc1SCC(=O)N1CCc2ccccc21	0.3	-7.0	3.3	-0.8	-1.4
Cc1nn(-c2ccccc2)c(N)c1C(O)(CSc1nccn1C)C(F)(F)F (configuration not stated)	-0.1	5.6	37.5*	-0.2	-0.5
COc1ccc(CNC(=O)CCc2c(C)nc3nc(CNC(=O)OC(C)(C)C)nn3c2C)cc1	0.5	nt	nt	nt	nt
CC(=O)Nc1cccc(NC(=O)Nc2cccc3ccccc23)c1	0.3	-9.2	46.0*	-11.5	1.9
Cc1ccc(S(=O)(=O)Cc2ccc(C(=O)NCCCN3CCCC3=O)o2)cc1	0.9	1.1	34.0*	-3.1	-3.3
O=C(c1cc(F)cc(F)c1)N1CCC(c2nc(-c3ccc(S(=O)(=O)N4CCCC4)cc3)no2)CC1	-0.6	nt	nt	0.9	nt
Oc1cc2c(cc1CN1CCN(c3cccc(C(F)(F)F)c3)CC1)CCC2	-1.0	-38.3	56.4*	-21.7	-0.3

Assay outcomes deposited in PubChem BioAssay by National Center for Advancing Translational Sciences (NCATS).
